# Source: PubChem BioAssay (Tox21)
# Inconclusive results are not listed. A call without a number means that no potency is given here. Values without a mark were called inactive. Active and inactive are the calls of the source. Calls follow the shape of the dose curve; as a rule, active = well fitted curve in the direction sought with a large enough effect in the repeat runs; inconclusive = weak or mixed curves; inactive = no such curve, though single readings can be large; an effect the other way counts as inactive or inconclusive.
# Columns and labels:
# [1] = target: Cytochrome P450 2D6 (Homo sapiens) (UniProt P10635); assay: Cytochrome P450 Family 2 Subfamily D Member 6 (CYP2D6) small molecule antagonists: luciferase reporter qHTS assay (AID 1671196); also: nearly all actives have a fitted effect of over 50% in size; as to activity change, negative = inhibition: series mostly up to about 120 µM
# Procedure, shortened: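 Each well received CYP2D6 with its proluciferin substrate and chemical, sat 10 min, then got NADPH regeneration solution for 1 h at room temperature. Luminescence in RLU served as the activity measure.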
# [2] = target: Cytochrome P450 2C19 (Homo sapiens) (UniProt P33261); assay: Cytochrome P450 Family 2 Subfamily C Member 19 (CYP2C19) small molecule antagonists: luciferase reporter qHTS assay (AID 1671197); also: nearly all actives have a fitted effect of over 65% in size; as to activity change, negative = inhibition: series mostly up to about 120 µM
# Procedure, shortened: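 First, compounds are pinned into enzyme-substrate mix and held 10 min at room temperature. Second, NADPH regeneration solution is added and plates incubate 1 h at 37C. Third, detection reagent is added and luminescence read after 20 min.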
# [3] = target: Cytochrome P450 2C9 (Homo sapiens) (UniProt P11712); assay: Cytochrome P450 Family 2 Subfamily C Member 9 (CYP2C9) small molecule antagonists: luciferase reporter qHTS assay (AID 1671198); also: nearly all actives have a fitted effect of over 50% in size; as to activity change, negative = inhibition: series mostly up to about 120 µM
# Procedure, shortened: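 Enzyme-substrate mix preincubated with compound 10 min at room temperature; reaction started with NADPH regeneration solution, 1 h 37C. Luminescent luciferin product read after 20 min detection reagent.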
# [4] = target: Cytochrome P450 1A2 (Homo sapiens) (UniProt P05177); assay: Cytochrome P450 Family 1 Subfamily A Member 2 (CYP1A2) small molecule antagonists: luciferase reporter qHTS assay (AID 1671199); also: nearly all actives have a fitted effect of over 50% in size; as to activity change, negative = inhibition: series mostly up to about 120 µM
# Procedure, shortened: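 Enzymatic CYP1A2 assay, human, luminescent: 10 min compound–enzyme–substrate preincubation, 1 h NADPH-dependent turnover, 20 min detection step, room temperature throughout. Reduced light indicates lower CYP1A2 activity.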
# [5] = target: Voltage-gated inwardly rectifying potassium channel KCNH2 (Homo sapiens) (UniProt Q12809); assay: Human Ether-a-go-go-Related Gene (hERG) channel small molecule antagonists: fluorescence cell-based qHTS assay (AID 1671200); also: nearly all actives have a fitted effect of over 50% in size;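 as to activity change, negative = inhibition: hERG-expressing U2OS cells given a thallium stimulus after FluxOR II dye loading; series mostly up to about 77 µM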
# Procedure, shortened: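 Thallium served as the potassium surrogate; its influx into dye-loaded U2OS cells carrying the channel was measured by fluorescence over 2 min.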
# [6] = target: Cytochrome P450 3A4 (Homo sapiens) (UniProt P08684); assay: Cytochrome P450 Family 3 Subfamily A Member 4 (CYP3A4) small molecule antagonists: luciferase reporter qHTS assay (AID 1671201); also: nearly all actives have a fitted effect of over 50% in size; as to activity change, negative = inhibition: series mostly up to about 120 µM
# Procedure, shortened: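 Relative luminescence units after 20 min with luciferin detection reagent served as read-out. Beforehand, CYP3A4 turned over a proluciferin substrate for 1 h at room temperature with NADPH regeneration, following 10 min compound preincubation.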
# Potency is read from the fitted curve at half-maximal effect.
# Chain of Cytochrome P450 2D6 (Homo sapiens) (P10635 whole entry, looked up): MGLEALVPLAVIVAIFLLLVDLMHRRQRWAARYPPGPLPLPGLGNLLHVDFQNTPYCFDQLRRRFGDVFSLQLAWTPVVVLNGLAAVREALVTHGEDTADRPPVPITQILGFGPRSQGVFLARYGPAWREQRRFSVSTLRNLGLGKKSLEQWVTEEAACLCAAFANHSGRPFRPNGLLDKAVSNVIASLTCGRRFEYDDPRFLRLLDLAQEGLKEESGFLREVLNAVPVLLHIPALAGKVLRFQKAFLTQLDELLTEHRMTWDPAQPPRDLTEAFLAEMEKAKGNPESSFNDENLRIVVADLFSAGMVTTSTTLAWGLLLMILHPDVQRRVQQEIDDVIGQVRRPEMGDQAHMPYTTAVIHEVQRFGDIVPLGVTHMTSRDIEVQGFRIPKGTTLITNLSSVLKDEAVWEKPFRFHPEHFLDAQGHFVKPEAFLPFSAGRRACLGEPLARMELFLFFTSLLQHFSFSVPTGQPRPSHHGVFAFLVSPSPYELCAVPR
# Chain of Voltage-gated inwardly rectifying potassium channel KCNH2 (Homo sapiens) (Q12809 whole entry, looked up): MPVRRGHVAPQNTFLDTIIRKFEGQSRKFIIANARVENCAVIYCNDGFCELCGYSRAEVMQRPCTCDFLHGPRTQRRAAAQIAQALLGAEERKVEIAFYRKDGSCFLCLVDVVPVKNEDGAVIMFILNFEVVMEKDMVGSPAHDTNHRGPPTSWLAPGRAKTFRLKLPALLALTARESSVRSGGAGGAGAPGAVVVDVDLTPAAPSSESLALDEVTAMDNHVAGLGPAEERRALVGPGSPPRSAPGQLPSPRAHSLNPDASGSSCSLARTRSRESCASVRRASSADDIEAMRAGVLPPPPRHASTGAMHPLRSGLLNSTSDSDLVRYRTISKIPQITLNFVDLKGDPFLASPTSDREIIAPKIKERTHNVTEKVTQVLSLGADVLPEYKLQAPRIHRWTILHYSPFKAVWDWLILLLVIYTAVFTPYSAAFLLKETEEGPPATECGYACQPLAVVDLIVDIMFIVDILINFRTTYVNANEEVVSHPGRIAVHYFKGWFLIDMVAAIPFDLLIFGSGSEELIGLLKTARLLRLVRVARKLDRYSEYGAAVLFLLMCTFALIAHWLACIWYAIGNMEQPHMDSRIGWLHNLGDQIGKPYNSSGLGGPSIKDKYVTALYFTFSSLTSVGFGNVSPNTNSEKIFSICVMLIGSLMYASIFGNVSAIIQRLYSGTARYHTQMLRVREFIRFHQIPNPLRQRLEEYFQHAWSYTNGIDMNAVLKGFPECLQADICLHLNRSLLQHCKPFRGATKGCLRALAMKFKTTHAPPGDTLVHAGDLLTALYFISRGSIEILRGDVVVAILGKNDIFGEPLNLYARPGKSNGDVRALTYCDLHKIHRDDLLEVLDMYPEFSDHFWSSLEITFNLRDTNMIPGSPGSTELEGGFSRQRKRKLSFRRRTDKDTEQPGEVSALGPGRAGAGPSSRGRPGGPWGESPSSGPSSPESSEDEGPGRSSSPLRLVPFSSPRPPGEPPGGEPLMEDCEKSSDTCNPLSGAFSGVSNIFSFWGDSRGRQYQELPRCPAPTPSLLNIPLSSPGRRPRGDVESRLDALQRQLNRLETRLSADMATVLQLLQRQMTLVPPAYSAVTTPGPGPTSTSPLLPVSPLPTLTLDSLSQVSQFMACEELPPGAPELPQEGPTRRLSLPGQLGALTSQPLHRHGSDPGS
# Chain of Cytochrome P450 2C9 (Homo sapiens) (P11712 whole entry, looked up): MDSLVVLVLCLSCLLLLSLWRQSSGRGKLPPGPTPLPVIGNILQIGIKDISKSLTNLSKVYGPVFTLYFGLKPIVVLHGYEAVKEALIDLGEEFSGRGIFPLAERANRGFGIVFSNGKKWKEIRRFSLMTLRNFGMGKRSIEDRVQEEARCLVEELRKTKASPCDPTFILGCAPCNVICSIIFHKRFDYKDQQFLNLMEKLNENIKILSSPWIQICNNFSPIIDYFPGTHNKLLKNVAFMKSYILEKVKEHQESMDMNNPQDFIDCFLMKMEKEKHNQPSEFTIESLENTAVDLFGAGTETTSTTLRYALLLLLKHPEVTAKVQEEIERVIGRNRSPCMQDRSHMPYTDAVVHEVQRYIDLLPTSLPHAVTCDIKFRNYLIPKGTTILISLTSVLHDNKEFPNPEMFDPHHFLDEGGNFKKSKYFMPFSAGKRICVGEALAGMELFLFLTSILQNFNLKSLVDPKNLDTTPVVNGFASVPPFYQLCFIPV
# Chain of Cytochrome P450 2C19 (Homo sapiens) (P33261 whole entry, looked up): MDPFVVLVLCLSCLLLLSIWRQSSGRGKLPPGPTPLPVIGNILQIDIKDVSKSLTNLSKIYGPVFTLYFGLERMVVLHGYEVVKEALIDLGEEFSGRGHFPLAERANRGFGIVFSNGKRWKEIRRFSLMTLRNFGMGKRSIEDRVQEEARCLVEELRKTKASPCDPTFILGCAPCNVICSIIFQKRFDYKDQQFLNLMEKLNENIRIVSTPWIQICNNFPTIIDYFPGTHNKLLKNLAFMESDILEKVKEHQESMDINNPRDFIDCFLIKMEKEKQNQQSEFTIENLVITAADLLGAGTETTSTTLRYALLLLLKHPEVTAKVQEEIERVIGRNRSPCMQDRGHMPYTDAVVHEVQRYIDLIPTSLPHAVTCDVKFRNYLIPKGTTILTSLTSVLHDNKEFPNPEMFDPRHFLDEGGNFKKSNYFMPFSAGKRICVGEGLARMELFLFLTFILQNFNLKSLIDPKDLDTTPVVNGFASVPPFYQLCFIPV
# Chain of Cytochrome P450 3A4 (Homo sapiens) (P08684 whole entry, looked up): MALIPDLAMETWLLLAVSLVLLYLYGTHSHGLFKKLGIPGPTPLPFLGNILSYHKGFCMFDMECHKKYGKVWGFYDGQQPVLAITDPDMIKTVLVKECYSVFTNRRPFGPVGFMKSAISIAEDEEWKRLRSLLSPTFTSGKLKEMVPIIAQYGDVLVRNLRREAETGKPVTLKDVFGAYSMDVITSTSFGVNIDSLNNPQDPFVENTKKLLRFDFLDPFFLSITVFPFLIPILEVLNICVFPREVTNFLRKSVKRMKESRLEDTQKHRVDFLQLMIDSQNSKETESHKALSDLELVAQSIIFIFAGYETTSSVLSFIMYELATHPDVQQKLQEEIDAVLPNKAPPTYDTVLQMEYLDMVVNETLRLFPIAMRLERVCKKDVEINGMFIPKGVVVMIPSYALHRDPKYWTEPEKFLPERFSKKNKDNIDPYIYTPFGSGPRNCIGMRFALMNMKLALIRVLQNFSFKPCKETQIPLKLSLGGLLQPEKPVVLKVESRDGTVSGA
# Chain of Cytochrome P450 1A2 (Homo sapiens) (P05177 whole entry, looked up): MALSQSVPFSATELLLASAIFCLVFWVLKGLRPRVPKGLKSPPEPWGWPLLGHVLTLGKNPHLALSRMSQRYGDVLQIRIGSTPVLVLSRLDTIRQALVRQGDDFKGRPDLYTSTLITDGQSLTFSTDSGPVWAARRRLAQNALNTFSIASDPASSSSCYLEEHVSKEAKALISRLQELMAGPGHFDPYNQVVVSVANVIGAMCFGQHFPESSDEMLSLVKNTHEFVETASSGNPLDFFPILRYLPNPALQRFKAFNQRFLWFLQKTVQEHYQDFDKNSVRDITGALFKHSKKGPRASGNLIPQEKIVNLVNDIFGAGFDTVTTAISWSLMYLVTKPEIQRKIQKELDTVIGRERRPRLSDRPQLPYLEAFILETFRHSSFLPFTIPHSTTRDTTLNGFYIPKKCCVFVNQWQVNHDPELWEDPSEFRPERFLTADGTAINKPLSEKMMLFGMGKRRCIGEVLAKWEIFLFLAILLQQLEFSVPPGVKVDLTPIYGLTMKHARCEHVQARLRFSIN
structure (smiles),measurement,setting,value
CC(C)CCOC(=O)CC(C)C,Potency,[1],inactive
same,Potency,[2],inactive
same,Potency,[3],inactive
same,Potency,[4],inactive
same,Potency,[5],inactive
same,Potency,[6],inactive
COc1cccc(Br)c1,Potency,[1],inactive
same,Potency,[2],inactive
same,Potency,[3],inactive
same,Potency,[4],inactive
same,Potency,[5],inactive
same,Potency,[6],inactive
COCc1ccc(COC)cc1,Potency,[1],inactive
same,Potency,[2],inactive
same,Potency,[3],inactive
same,Potency,[4],inactive
same,Potency,[5],inactive
same,Potency,[6],inactive
CCCCOCC(C)OCC(C)O (configuration not stated),Potency,[1],29 µM (active)
same,Potency,[2],inactive
same,Potency,[3],inactive
same,Potency,[4],inactive
same,Potency,[5],inactive
same,Potency,[6],inactive
CC(C)=CC(=O)O,Potency,[1],inactive
same,Potency,[2],inactive
same,Potency,[3],inactive
same,Potency,[5],inactive
same,Potency,[6],inactive
NC(CS)C(=O)O (configuration not stated),Potency,[1],inactive
same,Potency,[2],inactive
same,Potency,[3],inactive
same,Potency,[4],17.4 µM (active)
same,Potency,[5],inactive
same,Potency,[6],inactive
OC/C=C/c1ccccc1,Potency,[1],59 µM (active)
same,Potency,[2],74.3 µM (active)
same,Potency,[3],52.6 µM (active)
same,Potency,[5],inactive
same,Potency,[6],inactive
NC1CCN(c2cccc(Cl)n2)CC1,Potency,[1],1.23 µM (active)
same,Potency,[2],inactive
same,Potency,[3],inactive
same,Potency,[5],inactive
same,Potency,[6],inactive
CC1=CC(C)C(C=O)C(C)C1 (configuration not stated),Potency,[1],inactive
same,Potency,[2],inactive
same,Potency,[4],inactive
same,Potency,[5],inactive
same,Potency,[6],inactive
NS(=O)(=O)c1cc2c(cc1Cl)NC(CSCc1ccccc1)=NS2(=O)=O,Potency,[1],34.7 µM (active)
same,Potency,[3],4.9 µM (active)
same,Potency,[4],inactive
same,Potency,[5],inactive
C1=C\CC/C=C\CC/C=C\CC/1,Potency,[1],inactive
same,Potency,[2],inactive
same,Potency,[6],inactive
CC(C)c1cccc(O)c1,Potency,[1],inactive
same,Potency,[2],inactive
same,Potency,[3],inactive
same,Potency,[6],inactive
C#CC(O)CCCCC (configuration not stated),Potency,[1],inactive
same,Potency,[2],80.3 µM (active)
same,Potency,[3],inactive
same,Potency,[5],inactive
same,Potency,[6],inactive
NC(N)=NS(=O)(=O)c1ccc(N)cc1,Potency,[1],inactive
same,Potency,[3],inactive
same,Potency,[4],inactive
same,Potency,[5],inactive
same,Potency,[6],inactive
OCCCCCCO,Potency,[1],36 µM (active)
same,Potency,[3],40.4 µM (active)
same,Potency,[4],40.4 µM (active)
same,Potency,[5],inactive
COC(=O)c1ccc(C(=O)OC)c(C(=O)OC)c1,Potency,[1],inactive
same,Potency,[2],39.9 µM (active)
same,Potency,[4],7.96 µM (active)
same,Potency,[6],inactive
CCCc1ccccc1O,Potency,[1],inactive
same,Potency,[2],inactive
same,Potency,[5],inactive
same,Potency,[6],inactive
Cc1ccc(Nc2ccc(O)c3c2C(=O)c2ccccc2C3=O)cc1,Potency,[1],inactive
same,Potency,[2],inactive
same,Potency,[5],inactive
same,Potency,[6],inactive
c1cc(CN2CCCCC2)cc(OCCCNc2nc3ccccc3s2)c1,Potency,[1],3.89 µM (active)
same,Potency,[3],inactive
same,Potency,[4],inactive
CC(C)(O)C(=O)c1ccc(OCCO)cc1,Potency,[1],inactive
same,Potency,[2],inactive
same,Potency,[4],35.6 µM (active)
same,Potency,[5],inactive
same,Potency,[6],inactive
CCCCCOC(=O)Nc1nc(=O)n([C@@H]2O[C@H](C)[C@@H](O)[C@H]2O)cc1F,Potency,[1],inactive
same,Potency,[3],inactive
same,Potency,[4],inactive
same,Potency,[5],inactive
same,Potency,[6],inactive
NC(=O)c1c(Cl)cccc1Cl,Potency,[1],31.7 µM (active)
same,Potency,[2],20 µM (active)
same,Potency,[3],inactive
same,Potency,[6],31.7 µM (active)
CC(C)COC(=O)C(C)C,Potency,[1],inactive
same,Potency,[2],79.7 µM (active)
same,Potency,[5],inactive
same,Potency,[6],inactive
NC(=O)Nc1nc2ccccc2[nH]1,Potency,[1],31.5 µM (active)
same,Potency,[2],39.6 µM (active)
same,Potency,[4],39.6 µM (active)
same,Potency,[5],inactive
same,Potency,[6],inactive
O=S(=O)(O)c1ccccc1O,Potency,[1],25.2 µM (active)
same,Potency,[3],inactive
same,Potency,[4],inactive
same,Potency,[5],inactive
same,Potency,[6],inactive
CC(C)c1ccc2oc3nc(N)c(C(=O)O)cc3c(=O)c2c1,Potency,[1],15.5 µM (active)
same,Potency,[3],13.8 µM (active)
same,Potency,[4],17.4 µM (active)
same,Potency,[5],inactive
C1C2OC2C2C1C1CC2C2OC12 (configuration not stated),Potency,[1],inactive
same,Potency,[2],40.1 µM (active)
same,Potency,[4],inactive
same,Potency,[5],inactive
same,Potency,[6],inactive
CC(C)c1cccc(C(C)C)c1N,Potency,[1],inactive
same,Potency,[2],inactive
same,Potency,[4],20 µM (active)
same,Potency,[5],inactive
same,Potency,[6],inactive
COc1cc(O)cc(O)c1,Potency,[1],inactive
same,Potency,[3],inactive
Cn1cnc2c(=O)[nH]c(N)nc21,Potency,[1],inactive
same,Potency,[3],inactive
same,Potency,[4],28.3 µM (active)
same,Potency,[5],inactive
same,Potency,[6],inactive
CCN1CCCC1CNC(=O)c1cc(S(N)(=O)=O)ccc1OC (configuration not stated),Potency,[1],20 µM (active)
same,Potency,[2],inactive
same,Potency,[6],inactive
CCCCCCOC(=O)c1ccccc1O,Potency,[1],inactive
same,Potency,[2],inactive
same,Potency,[3],inactive
same,Potency,[6],inactive
CC(C=O)Cc1ccc(C(C)C)cc1 (configuration not stated),Potency,[1],inactive
same,Potency,[2],50.2 µM (active)
same,Potency,[5],inactive
same,Potency,[6],inactive
CCCCCCCCN(C)CCCCCCCC,Potency,[1],64 µM (active)
same,Potency,[2],inactive
same,Potency,[4],inactive
same,Potency,[5],1.57 µM (active)
same,Potency,[6],inactive
COc1ccc2cc(C=O)ccc2c1,Potency,[1],inactive
same,Potency,[3],17.4 µM (active)
same,Potency,[4],13.8 µM (active)
same,Potency,[5],inactive
same,Potency,[6],inactive
COC[C@H](c1ccc(C(F)(F)F)cc1)N1CCN(C2(C)CCN(C(=O)c3c(C)ncnc3C)CC2)C[C@H]1C,Potency,[1],34.7 µM (active)
same,Potency,[3],inactive
same,Potency,[4],inactive
C1COCCO1,Potency,[1],inactive
same,Potency,[2],36.4 µM (active)
same,Potency,[5],inactive
same,Potency,[6],inactive
O=[N+]([O-])c1ccc(CCO)cc1,Potency,[1],inactive
same,Potency,[2],inactive
same,Potency,[3],inactive
same,Potency,[6],inactive
N#CCc1ccccc1[N+](=O)[O-],Potency,[1],78.7 µM (active)
same,Potency,[2],inactive
same,Potency,[4],31.3 µM (active)
same,Potency,[5],inactive
same,Potency,[6],inactive
CCCC(=O)O[C@]1(C(=O)CCl)[C@@H](C)C[C@H]2[C@@H]3CCC4=CC(=O)C=C[C@]4(C)[C@@]3(F)C(=O)C[C@@]21C,Potency,[1],11 µM (active)
same,Potency,[2],7.76 µM (active)
same,Potency,[4],inactive
C#CC(O)C(CC)CCCC (configuration not stated),Potency,[1],inactive
same,Potency,[2],71 µM (active)
same,Potency,[4],inactive
O=C(O)/C=C/c1ccc(Cn2ccnc2)cc1,Potency,[1],inactive
same,Potency,[3],17.4 µM (active)
same,Potency,[4],24.5 µM (active)
same,Potency,[5],inactive
Cc1c(C)n(CCN(C)C)c2ccc(C(=O)OCCN(C)C)cc12,Potency,[1],inactive
same,Potency,[3],inactive
same,Potency,[4],17.4 µM (active)
same,Potency,[5],inactive
same,Potency,[6],inactive
CC(C)=CCC/C(C)=C/C(=O)O,Potency,[1],inactive
same,Potency,[2],39.9 µM (active)
same,Potency,[4],inactive
same,Potency,[5],inactive
same,Potency,[6],inactive
CC1=CCC2C(C1)C2(C)C (configuration not stated),Potency,[1],inactive
same,Potency,[2],39.9 µM (active)
same,Potency,[3],63.3 µM (active)
same,Potency,[6],15.9 µM (active)
CN(C)C(=O)Nc1ccccc1,Potency,[1],inactive
same,Potency,[3],inactive
same,Potency,[6],inactive
CC(CCO)CCCC(C)(C)O (configuration not stated),Potency,[1],inactive
same,Potency,[3],inactive
same,Potency,[6],inactive
CCC(=O)Nc1cccc(N)c1,Potency,[1],inactive
same,Potency,[3],inactive
same,Potency,[5],inactive
CCCCC1CCCCC(=O)O1 (configuration not stated),Potency,[1],inactive
same,Potency,[3],inactive
same,Potency,[5],inactive
same,Potency,[6],inactive
COc1cc(CCC(C)=O)ccc1O,Potency,[1],inactive
same,Potency,[3],inactive
same,Potency,[5],inactive
same,Potency,[6],inactive
CCCCCCC(CCCCCCCCCCC(=O)OCC(COC(C)=O)OC(C)=O)OC(C)=O (configuration not stated),Potency,[1],inactive
same,Potency,[3],2.45 µM (active)
same,Potency,[6],inactive
CC(C)(C)OC(=O)N1C[C@@H](F)C[C@H]1C(=O)O,Potency,[1],inactive
same,Potency,[5],inactive
same,Potency,[6],36.8 µM (active)
NCC[C@H](O)C(=O)N[C@@H]1C[C@H](N)[C@@H](O[C@H]2O[C@H](CN)[C@@H](O)[C@H](O)[C@H]2O)[C@H](O)[C@H]1O[C@H]1O[C@H](CO)[C@@H](O)[C@H](N)[C@H]1O,"activity change, negative = inhibition",[1],-0.464% [at 0.435 µM]
same,"activity change, negative = inhibition",[3],0.45% [at 0.435 µM]
same,"activity change, negative = inhibition",[4],12.4% [at 0.435 µM]
same,"activity change, negative = inhibition",[5],0.203% [at 0.29 µM]
same,"activity change, negative = inhibition",[6],8.51% [at 0.435 µM]
COCCOC(=O)CC#N,Potency,[1],inactive
same,Potency,[3],inactive
same,Potency,[4],inactive
same,Potency,[6],inactive
